The source of these data is PubChem BioAssay (NCI).

The panel holds about 83,000 compounds, 20% with a hit somewhere; the sample as a whole holds those more often.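 Note: values are percent growth. 100 is the growth of untreated cells, values between 100 and 0 indicate rising inhibition; between -100 and 0 indicates cell death.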 Unmarked numbers belong to inactive results. Activity calls are given as the source filed them. How the source made its calls: active means growth percent below 10; inactive means the rest.

Among the test systems are NCI-H23 lung; NCI-H226 lung; NCI-H322M lung; HOP-62 NSCLC; NCI-H460 lung; HOP-92 NSCLC; NCI-H522 lung; A549/ATCC NSCLC; 786-0 renal; COLO 205 colon; DU-145 prostate; K-562 leukemia; MALME-3M melanoma; MDA-MB-231 breast; RXF 393 renal; SF-268 CNS; SF-295 CNS; SF-539 CNS; UACC-257 melanoma; M14 melanoma.
Assay in all cases: NCI-60 one-dose screen, 48 h (100 = growth as untreated, 0 = no growth, -100 = all killed)
Holding throughout (conditions): 10 µM unless noted

As to `O=C1O[C@@H](c2ccccc2Cl)[C@@H]2c3cc4c(cc3CCN12)OCO4`, the growth in the assay with NCI-H23 lung was 103%; with NCI-H226 lung, 93.7%; with NCI-H322M lung, 89.3%; in the assay on HOP-62 NSCLC it was 96.2%; in the assay with NCI-H460 lung, 101%; in the assay on HOP-92 NSCLC it was 92.5%. The growth in the assay with NCI-H522 lung was 81.9%; in the assay with A549/ATCC NSCLC, 86.3%; in the assay with 786-0 renal, 97.9%; in the assay with COLO 205 colon it was 110%; with DU-145 prostate it was 105%; with K-562 leukemia, 87.5%. Moreover, the growth was 101% with MALME-3M melanoma; 97.2% in the assay with MDA-MB-231 breast; 111% in the assay on RXF 393 renal; 93.2% with SF-268 CNS; 102% in the assay with SF-295 CNS; 107% with SF-539 CNS. The growth is 90.7% in the assay with UACC-257 melanoma and 105% in the assay on M14 melanoma.

For `CCN(CC)c1ccc(-c2cc(-c3cc(OC)c(OC)c(OC)c3)nc(N3CCC(O)CC3)c2C#N)cc1`, the growth with NCI-H23 lung is 0.411% (active); with NCI-H226 lung, -36.2% (active); in the assay on NCI-H322M lung, 18.1%; in the assay with HOP-62 NSCLC, 17.9%; with NCI-H460 lung it was -32.8% (active); with HOP-92 NSCLC, -17.6% (active). Besides, the growth in the assay with NCI-H522 lung is -52.3% (active); in the assay on A549/ATCC NSCLC it was 0.627% (active); in the assay with 786-0 renal it was -22% (active); in the assay with COLO 205 colon, -60.9% (active); in the assay with DU-145 prostate, 1.59% (active); with K-562 leukemia, 2.04% (active). Besides, the growth with MALME-3M melanoma is -49.2% (active); with MDA-MB-231 breast, -58.7% (active); in the assay with RXF 393 renal, -13.3% (active); in the assay on SF-268 CNS, 0.835% (active); in the assay with SF-295 CNS it was -62.2% (active); in the assay on SF-539 CNS it was -44.3% (active). Besides, the growth in the assay with UACC-257 melanoma is -47.5% (active); with M14 melanoma, -56.4% (active).

Regarding `O=C1C=C(SCCO)C(=O)c2ccccc21`, the growth in the assay with NCI-H23 lung is -39% (active); in the assay on NCI-H226 lung, 95.6%; in the assay with NCI-H322M lung it was 69.6%; with HOP-62 NSCLC, -46.9% (active); in the assay with NCI-H460 lung it was 9.52% (active); in the assay on HOP-92 NSCLC, 94.3%. Moreover, the growth in the assay with NCI-H522 lung is 21.6%; in the assay on A549/ATCC NSCLC, 68.1%; in the assay with 786-0 renal, 70.3%; with COLO 205 colon, 76.3%; in the assay with DU-145 prostate, -96.7% (active); in the assay with K-562 leukemia, -38.4% (active). The growth with MALME-3M melanoma was -68.1% (active); in the assay with MDA-MB-231 breast, 40.2%; with RXF 393 renal, 42.4%; in the assay on SF-268 CNS it was 27.2%; in the assay with SF-295 CNS it was -77.4% (active); with SF-539 CNS, -77.1% (active). The growth in the assay with UACC-257 melanoma is 66.7%; in the assay with M14 melanoma, -86.5% (active).

With `O=C1CCC(C(=O)N/N=C/c2cc(F)ccc2F)N1` (stereo not given), the growth with NCI-H23 lung was 95.3%; in the assay with NCI-H226 lung, 99.2%; in the assay on NCI-H322M lung, 99.7%; in the assay with HOP-62 NSCLC, 103%; in the assay on NCI-H460 lung, 101%; in the assay with HOP-92 NSCLC, 95.4%. For the same compound, the growth was 93.7% in the assay with NCI-H522 lung; 97.6% in the assay on A549/ATCC NSCLC; 103% in the assay on 786-0 renal; 110% in the assay with COLO 205 colon; 110% in the assay on DU-145 prostate; 97.1% in the assay with K-562 leukemia. Further, the growth in the assay with MALME-3M melanoma is 95.1%; in the assay with MDA-MB-231 breast, 111%; in the assay on RXF 393 renal, 108%; in the assay on SF-268 CNS, 97.2%; with SF-295 CNS it was 99.5%; with SF-539 CNS it was 101%. The growth was 103% with UACC-257 melanoma and 104% in the assay on M14 melanoma.

Turning to `CCCCCCCCn1ccc2cc(NC(=O)CN3CCN(c4cc(C)nc(Cl)n4)CC3)ccc21`, the growth with NCI-H23 lung is 81.7%; in the assay on NCI-H226 lung, 82.2%; with NCI-H322M lung, 89.5%; in the assay with HOP-62 NSCLC it was 119%; in the assay on NCI-H460 lung, 91.8%; with HOP-92 NSCLC, 81.1%. Also, the growth in the assay with NCI-H522 lung is 76.2%; with A549/ATCC NSCLC, 87.4%; in the assay on 786-0 renal, 94.6%; in the assay on COLO 205 colon, 106%; in the assay on DU-145 prostate it was 93.8%; in the assay on K-562 leukemia, 63.1%. Also, the growth is 95.3% with MALME-3M melanoma; 94.8% with MDA-MB-231 breast; 69.2% in the assay with RXF 393 renal; 90.3% in the assay on SF-268 CNS; 83.7% in the assay on SF-295 CNS; 92.8% in the assay on SF-539 CNS. Besides, the growth is 92.8% with UACC-257 melanoma and 89.4% with M14 melanoma.

Consider `CCOC(=O)NC(=S)n1oc(=O)c2ccccc21`, for which the growth with NCI-H23 lung was 97.7%; with NCI-H226 lung, 102%; in the assay on NCI-H322M lung, 98.8%; with HOP-62 NSCLC, 99.4%; in the assay on NCI-H460 lung, 101%; in the assay with HOP-92 NSCLC, 86.2%. Further, the growth in the assay on NCI-H522 lung is 99.3%; with A549/ATCC NSCLC, 103%; in the assay on 786-0 renal, 111%; in the assay with COLO 205 colon, 103%; in the assay on DU-145 prostate, 106%; in the assay on K-562 leukemia it was 112%. In addition, the growth in the assay on MALME-3M melanoma was 95.4%; in the assay with MDA-MB-231 breast it was 96.8%; with RXF 393 renal it was 111%; in the assay on SF-268 CNS it was 96.1%; in the assay on SF-295 CNS, 103%; in the assay with SF-539 CNS, 95.6%. Besides, the growth is 105% in the assay with UACC-257 melanoma and 104% with M14 melanoma.

For `CCN(CC)CCOc1ccc(C(=O)/C=C\c2ccc(Cl)cc2Cl)cc1`, the growth is 58.3% in the assay with NCI-H23 lung; 53.5% in the assay on NCI-H226 lung; 63.9% in the assay on NCI-H322M lung; 57.2% with HOP-62 NSCLC; 61.3% with NCI-H460 lung; 24.5% with HOP-92 NSCLC. Further, the growth with NCI-H522 lung was 44%; in the assay on A549/ATCC NSCLC, 21.7%; in the assay on 786-0 renal it was 35.9%; in the assay on COLO 205 colon it was -53.5% (active); in the assay with DU-145 prostate, 51.7%; in the assay with K-562 leukemia, 3.71% (active). Further, the growth was 42.4% in the assay on MALME-3M melanoma; 32.6% in the assay with MDA-MB-231 breast; 34% in the assay on RXF 393 renal; 55.2% in the assay on SF-268 CNS; 63.2% in the assay with SF-295 CNS; 30% in the assay with SF-539 CNS. Moreover, the values for the growth with UACC-257 melanoma and in the assay with M14 melanoma were 3.72% (active) and -37.4% (active), respectively.
